Screening results from PubChem BioAssay.
Sampled rows, rich in hits. Any-hit rate of the full collection: about 19%.
HT1080NT lethal = kills 2HG-producing HT-1080-NT fibrosarcoma cells. HT-1080-NT fibrosarcoma viability, CellTiter-Glo ATP luminescence, 48 h. Potency, µM (doses to about 46.1 µM), for inactives: at the top dose activity, negative = less viability, actives largely listed as cytotoxic. 360,000 compounds, 1.6% hits;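 also: NT is the 2HG producing partner of a matched IDH1 knockdown line; 0% = DMSO-treated cells and -100% = media-only wells without cells; nearly all actives have a fitted effect of over 55% in size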
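Luminescent CellTiter-Glo readout after 48 hours of compound exposure at 37 degrees C defined viability of HT-1080-NT cells. Activity was normalized to DMSO wells and cell-free media wells; concentration-response curves were fitted and assigned curve classes.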
KB-V1 MDR tox = KB-V1 MDR subline cytotoxicity. KB-V1 MDR cells viability, CellTiter-Glo, 72 h. Potency, µM (highest dose often 46.1 µM), most hits filed as cytotoxic. 400,000 compounds, 3.4% hits; also: nearly all actives have a fitted effect of over 60% in size
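KB-V1, DMEM (no phenol red) + 10% FBS; cpd pin-transferred, titration series; 72 h, 37 degrees C; CellTiter-Glo, luminescence. Data normalized, curve-fit.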
HT1080 IDH1KD tx = toxicity to HT-1080 IDH1 knockdown cells (counter line). HT-1080 IDH1 knockdown viability, ATP luminescence, 48 h. 360,000 compounds, 2% hits. Potency, µM (titrated, usually from 46.1 µM), for inactives: at the highest dose activity, negative = toxicity, most hits filed as cytotoxic. AID 686971;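 also: 0% = DMSO wells and -100% = cell-free medium wells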
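Cytotoxicity counter-line: IDH1KD HT-1080, 48 h, CellTiter-Glo. Curves classed by r2, magnitude and activity.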
TDP1 cell CPT = growth inhibition of DT40 Tdp1-/-;hTDP1 cells with camptothecin (screen for TDP1 inhibitors); Potency, µM (top dose mostly 46.2 µM), inactives show top-dose activity change, negative = growth inhibition, most hits filed as inhibitors; chicken DT40 Tdp1-/-;hTDP1 cells + 20 nM CPT, ATP luminescence, 48 h; 420,000 compounds, 12% hits; also: nearly all actives have a fitted effect of over 55% in size
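Cell growth measured by CellTiter-Glo luminescence after a minimum 48 h, 37 C compound exposure with 20 nM CPT in Tdp1-knockout DT40 cells stably expressing hTDP1, seeded 400/well; qHTS titration format.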
TDP1 cell noCPT = qHTS for Inhibitors of human tyrosyl-DNA phosphodiesterase 1 (TDP1): qHTS in cells in absence of CPT. AID 686978, 2013. 420,000 compounds, 15% hits. Potency, µM (highest dose often 46.2 µM), inactives show at the top dose activity change, negative = growth inhibition, actives largely listed as inhibitors. DT40 Tdp1-/- hTDP1 cells, no CPT, ATP luminescence, 48 h; also: nearly all actives have a fitted effect of over 55% in size
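Growth kinetics read by CellTiter-Glo luminescence after ≥48 hr at 37 °C. Cells: DT40 Tdp1-/- stably carrying human TDP1, 400 per well, compound exposure in the absence of CPT (DMSO vehicle).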
KB-3-1 tox = KB-3-1 parental cell cytotoxicity; Potency, µM (titrated, usually from 46.1 µM), most hits filed as cytotoxic; 400,000 compounds, 1.4% hits; AID 1347075; KB-3-1 viability, CellTiter-Glo ATP luminescence, 72 h; also: nearly all actives have a fitted effect of over 60% in size
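Parental KB-3-1 viability, qHTS format: 72 h compound exposure, 37 °C; CellTiter-Glo; media-only wells and DMSO plates as controls; concentration-effect fits on corrected data.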
* hit, by the source's call; i = inactive; ? = inconclusive; / = no result given; [ ] = remark or other dose. Calls follow the shape of the dose curve; as a rule, active = well fitted curve in the direction sought with a large enough effect; inconclusive = small, poorly fitted or top-dose-only effect, or another doubt; inactive = no such curve, though single readings can be large; an effect the other way counts as inactive or inconclusive. Unless noted, % is scaled to controls: 0 for no effect and ±100 for the full control effect; potency is read from the fitted curve at half-maximal effect.

SMILES	HT1080NT lethal	KB-V1 MDR tox	HT1080 IDH1KD tx	TDP1 cell CPT	TDP1 cell noCPT	KB-3-1 tox
CC(C)c1ccc(NC(=O)c2ccc(NS(C)(=O)=O)cc2)cc1	?	i	-24.6%	2.91µM*	4.61µM*	i
COc1ccccc1C(=O)NCCNc1nc2cc(C)cc(C)c2cc1C#N	4.8%	i	3.8%	?	18.4µM*	i
NC(=O)c1ccsc1NC(=O)COC(=O)Cc1cccc2ccccc12	-20.0%	i	-19.6%	9.2µM*	10.3µM*	i
CC(C)NC(=O)c1cc2cc(Br)ccc2oc1=O	0.5%	i	2.1%	?	23.1µM*	i
NC(=O)c1cc2ccccc2o/c1=N\NC(=O)c1ccc(F)cc1	0.8%	i	-1.2%	20.6µM*	8.2µM*	i
CCCn1c2ccccc2c2cnn(CC(=O)N(CCCOC(C)C)Cc3ccco3)c(=O)c21	/	?	/	16.4µM*	16.4µM*	i
CCOc1ccc(-c2nonc2NC(=O)c2oc3cc(C)ccc3c2C)cc1OCC	/	i	/	-7.5%	-24.5%	i
COC(=O)NCC(c1ccc2c(c1)OCO2)N1CCN(c2ccccc2)CC1 (configuration not stated)	3.5%	i	7.6%	?	-24.9%	i
Cc1cc2nc(C)n(CCCNC(=O)Nc3ccc(C#N)cc3)c2cc1C	?	i	?	?	?	i
CN(C)c1cc[n+](CC(=O)N2c3ccccc3Sc3ccccc32)cc1	?	i	-24.5%	2.06µM*	2.91µM*	?
COc1cccc(CN2CCN(C(=S)NCc3ccc(Cl)cc3)CC2)c1	-16.2%	i	0.0%	?	20.6µM*	i
CC(C)c1ccc(C2NC(=O)NC3=C2CCc2ccccc23)cc1 (configuration not stated)	-2.2%	18.4µM*	-11.9%	13µM*	14.6µM*	14.6µM*
COc1ccc(CN(C(=O)c2snc(C(N)=O)c2N)C(C(=O)NC2CCCC2)c2cc(OC)ccc2OC)cc1 (configuration not stated)	-8.3%	?	0.1%	-27.9%	?	i
Cc1nc(-c2ccccc2)c(Cc2ccccc2O)c(=O)[nH]1	0.1%	i	-6.1%	5.8µM*	5.17µM*	i
CCC(=O)C1CCCN(C(=O)CCc2nnc(C3(c4ccc(Cl)cc4)CCC3)o2)C1 (configuration not stated)	0.0%	/	-3.0%	23.1µM*	?	/
COc1ccccc1CN1CCNC(=O)C1CC(=O)NC1Cc2ccccc2C1 (configuration not stated)	17.5%	i	8.5%	-1.4%	-22.4%	i
COc1ccc(CCNC(=O)c2nc(SCc3ccccc3F)ncc2Cl)cc1OC	/	/	/	18.4µM*	23.1µM*	/
O=C(COc1ccc(Br)cc1Cl)Nc1ncn[nH]1	/	i	/	-10.4%	-11.7%	i
c1ccc(-c2cn3nc(-c4ccccc4)c(-c4ccccc4)nc3n2)cc1	13.6%	13µM*	9.0%	?	?	i
COc1ccc2cnn(-c3ccccc3C)c(=O)c2c1OC	-11.7%	i	-7.7%	10.3µM*	7.31µM*	i
COc1ccc(-c2cc(=O)c3c(OC)c(OC)c(OC)c(OC)c3o2)cc1OC	-8.5%	?	-21.6%	20.6µM*	20.6µM*	i
O=C(COC(=O)c1cc([N+](=O)[O-])ccc1N1CCOCC1)Nc1ccccc1OC(F)F	-0.6%	?	-9.4%	-25.6%	-22.2%	i
Fc1ccc(-c2nc3c(-c4ccc(Cl)cc4)cnn3cc2CCN2CCOCC2)cc1	?	i	?	11.3%	-3.6%	i
Cc1cnc(-n2ncc(C(=O)N(C)C3CCOC3)c2C)nc1-c1ccc(F)cc1 (configuration not stated)	/	/	/	-2.3%[9.04 µM]	-9.7%	/
COc1ccc(N2CCN(CCCNC(=O)Nc3ccccc3Cl)CC2)cc1	/	i	/	?	20.6µM*	?
SMILES	HT1080NT lethal	KB-V1 MDR tox	HT1080 IDH1KD tx	TDP1 cell CPT	TDP1 cell noCPT	KB-3-1 tox
Cc1cc(C)cc(NC(=O)C(=O)NC(C)c2ccccc2)c1 (configuration not stated)	/	i	/	?	?	i
Cc1cc(C)c(NC(=O)Nc2ccccc2)c(C)n1	-5.1%	?	-0.2%	-3.9%	9.8%	i
CC(C)Oc1cc(F)ccc1-c1cc(C(=O)NCc2cccs2)[nH]n1	-11.2%	i	8.2%	?	?	i
CCOc1ccc(-n2ccnc2SCC(=O)N2CCCc3ccccc32)cc1	-4.5%	11.6µM*	-4.7%	?	?	i
COCCn1c(C)cc(O)c(C(c2cccc(F)c2)N2CCN(c3ccccc3)CC2)c1=O (configuration not stated)	/	i	/	-5.5%	4.9%	i
COc1ccccc1CNc1nc(-c2ccco2)nn1S(C)(=O)=O	/	i	/	?	?	i
Cc1ccc(C(C)C)c(OCCCN2CCc3ccccc3C2)c1	-3.4%	i	-5.6%	?	?	i
CN(C1CCCCC1)S(=O)(=O)c1ccc2c(c1)CCC(=O)N2	5.5%	?	5.2%	-9.0%	-10.7%	i
CCNc1ncc2nc(-c3cccs3)c(=O)n(CCC#N)c2n1	/	/	/	-17.0%	-12.7%	/
Cc1ncoc1C(=O)NCc1nc(-c2cccc(NC(=O)c3ccccn3)c2)oc1C	/	/	/	-5.9%[9.04 µM]	?	/
O=S1(=O)N=C(N/N=C/C=C/c2ccccc2)c2ccccc21	-8.2%	i	-12.0%	?	5.8µM*	i
Cc1noc(C)c1S(=O)(=O)N(CC(=O)NC1CCCC1)c1ccc(C(C)C)cc1	0.0%	i	-0.8%	-14.4%	-17.5%	i
CC(=O)Oc1c(Cl)cc(N(C(C)=O)S(=O)(=O)c2ccccc2)c2ccccc12	?	?	?	10.3µM*	4.61µM*	?
CSc1nnc2c3ccccc3c3ccccc3c2n1	-1.5%	i	-2.8%	14.6µM*	18.4µM*	i
CC[C@]12c3[nH]c4ccccc4c3CCN1C(=O)C(CC(=O)NCc1ccco1)C[C@@H]2C(=O)N1CCN(C(=O)C2CC2)CC1 (some centres not stated)	-0.2%	i	1.8%	-4.2%	-4.0%	i
CCOc1ccccc1NC(=O)CN1Cc2ccccc2C1=O	/	i	/	5.0%	2.1%	?
